Compound activity from PubChem.
A selection: hits, their analogues and other compounds. The true share with any hit is near 6.3%.
Gal4-VP16 FLuc: inhibits Gal4-VP16 luciferase reporter, ROR gamma counter-screen; Drosophila S2 Gal4-VP16 UAS-luciferase, luminescence, 20 h; Potency, µM (top dose mostly 53.6 µM), hits mostly inhibitors; actives 3.5% (n = 310,000);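 note: Gal4-VP16 expression switched on by copper sulfate through the metallothionein promoter; nearly all actives have a fitted effect of over 50% in size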
ATXN2 expr inh: ATXN2 expression inhibition; HEK-293 ATXN2-luciferase reporter, luminescence, 24 h; Potency, µM (doses to about 57 µM), usual class: inhibitors; actives 0.72% (n = 360,000); AID 1745845; note: nearly all actives have a fitted effect of over 55% in size
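ATXN2-luciferase reporter cells (luciferase flanked by upstream and downstream ATXN2 gene portions) were treated 24 h at 37 °C with compounds at up to 57 uM. SteadyGlo luminescence gave expression; GF-AFC fluorescence gave viability.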
ATXN viability: viability counter-screen for ATXN expression inhibitors; S2 cells (HEK-293 line with an ATXN2-luciferase reporter) viability, CellTiter-Fluor protease fluorescence, 24 h; Potency, µM (series often up to 56.7 µM), most hits filed as cytotoxic; actives 0.49% (n = 400,000); note: nearly all actives have a fitted effect of over 40% in size
TGFb SMAD3 inh: TGF-b pathway inhibition | Potency, µM (series often up to 46.1 µM), most hits filed as inhibitors | HepG2 CAGA-GFP TGF-b/SMAD3 reporter, GFP fluorescence, 18 h; TGF-beta stimulated, 500 pg/mL final | actives 1.2% (n = 410,000); note: nearly all actives have a fitted effect of over 65% in size
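Cell-based qHTS in HEPG2 carrying a CAGA-GFP Smad reporter; compounds added before 500 pg/mL final TGF-beta, 18 h incubation at 37 degrees C, GFP fluorescence quantified per cell by imaging cytometry.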
HepG2 viability: HepG2 cytotoxicity, counter-screen for TGF-b inhibitors. HepG2 CAGA-GFP viability, ATP luminescence, 18 h. Potency, µM (highest dose often 46.1 µM), actives largely listed as cytotoxic. actives 0.76% (n = 410,000)
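CellTiter-Glo luminescence gave cytotoxicity after 18 hours at 37 degrees C. The cells were HepG2 CAGA-GFP in 1% FBS DMEM, stimulated with 500 pg/mL TGF-beta after compound addition. %Activity was normalised to no-cell wells (complete cell-killing) and DMSO (no toxicity), and curves were fitted and classified.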
RORgamma inh: blocks mouse ROR gamma transcriptional activity; Potency, µM (series often up to 53.6 µM), actives largely listed as inhibitors; actives 5.4% (n = 310,000); Drosophila S2 Gal4-RORgamma UAS-luciferase reporter, 20 h; note: nearly all actives have a fitted effect of over 60% in size
Target sequence (P51450 whole entry, looked up, the tested form may be a part): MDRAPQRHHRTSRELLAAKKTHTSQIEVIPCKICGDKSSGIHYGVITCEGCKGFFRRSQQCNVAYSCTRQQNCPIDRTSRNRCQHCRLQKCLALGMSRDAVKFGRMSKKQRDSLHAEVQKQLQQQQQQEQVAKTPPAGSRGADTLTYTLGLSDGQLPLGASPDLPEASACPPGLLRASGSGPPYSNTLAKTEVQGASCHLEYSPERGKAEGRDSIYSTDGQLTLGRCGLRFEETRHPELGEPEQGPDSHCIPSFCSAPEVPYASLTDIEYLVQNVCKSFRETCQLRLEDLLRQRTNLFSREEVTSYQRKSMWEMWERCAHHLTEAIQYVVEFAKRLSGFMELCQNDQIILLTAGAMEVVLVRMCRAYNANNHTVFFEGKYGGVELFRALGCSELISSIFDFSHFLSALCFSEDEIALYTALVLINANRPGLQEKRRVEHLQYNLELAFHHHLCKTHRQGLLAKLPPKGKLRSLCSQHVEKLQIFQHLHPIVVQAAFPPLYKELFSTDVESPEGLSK
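Luminescence from a UAS-regulated Photinus luciferase reporter in stably transfected Drosophila Schneider cells is measured; decreased signal marks ROR gamma inhibition. Fusion expression is induced by 700 uM copper sulfate for 20 hr.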
Of the large screens only hits and unclear results are named; the others gave an inactive call; ! = not active in a repeat. Calls come from the whole dose curve; as a rule, active = well fitted curve in the direction sought with a large enough effect; inconclusive = small, poorly fitted or top-dose-only effect, or another doubt; inactive = no such curve, though single readings can be large; an effect the other way counts as inactive or inconclusive.

Cc1ccc(COc2ccccc2C(=S)N2CCCC2)cc1	Gal4-VP16 FLuc inconclusive, RORgamma inh 16µM
CS/C(=N\S(=O)(=O)c1cccs1)Nc1cccc(Cl)c1C	none
Cc1nn(C)c(C(=O)NNC(=S)Nc2ccc(Cl)cc2)c1[N+](=O)[O-]	Gal4-VP16 FLuc inconclusive, RORgamma inh 3.98µM
O=c1c2c(-c3cccs3)csc2[nH]c(=S)n1-c1ccccc1	Gal4-VP16 FLuc 3.5µM, RORgamma inh 2.2µM
C/C=N/NC(=O)c1cc(Br)ccc1O	Gal4-VP16 FLuc inconclusive, ATXN viability inconclusive, RORgamma inh 11.2µM
CCN(CC)c1ccc(C(=O)OCC(=O)Nc2cc(C)on2)cc1	none (no result: Gal4-VP16 FLuc, ATXN2 expr inh, RORgamma inh)
S=C(NCc1ccco1)Nc1ccc(Br)cn1	Gal4-VP16 FLuc 3.5µM, ATXN viability inconclusive, RORgamma inh 3.2µM
COc1cccc(/C=N/Nc2nc(Nc3ccc([N+](=O)[O-])cc3)nc(N3CCCC3)n2)c1O	ATXN2 expr inh inconclusive, RORgamma inh 4.47µM
Cc1ccc(NC(=S)NC(=O)c2c(-c3ccccc3Cl)noc2C)cc1	Gal4-VP16 FLuc 11µM, TGFb SMAD3 inh inconclusive, RORgamma inh 4µM
NC(=NCCCCCCN=C(N)/N=C(\N)Nc1ccc(Cl)cc1)/N=C(\N)Nc1ccc(Cl)cc1	Gal4-VP16 FLuc 15.8µM!, ATXN2 expr inh 20µM!, ATXN viability 31.6µM!, TGFb SMAD3 inh inconclusive, RORgamma inh inconclusive
Cc1ccc(S[C@@H](CCN2CC[C@H](O)CCC2=O)c2ccccc2)cc1	TGFb SMAD3 inh inconclusive
N#Cc1c(NC(=O)CSc2ncn[nH]2)sc2c1CCCC2	Gal4-VP16 FLuc 0.11µM, ATXN2 expr inh inconclusive, ATXN viability inconclusive, RORgamma inh 0.32µM
Cc1nc2ccn(Cc3cccs3)c(=O)c2cc1C(=O)N1CCN(c2ccccc2F)CC1	TGFb SMAD3 inh 20µM (no result: Gal4-VP16 FLuc, ATXN2 expr inh, ATXN viability, RORgamma inh)
Cc1ccc(OS(=O)(=O)c2ccccc2)c(/C=N/N=C2\NC(=O)C(C)S2)c1 (stereo not drawn)	Gal4-VP16 FLuc 16µM, RORgamma inh 8.9µM
Cc1cc(C)n(-c2nc(Nc3ccccc3C)nc(-n3nc(C)cc3C)n2)n1	Gal4-VP16 FLuc 10µM, RORgamma inh 2.82µM (no result: ATXN2 expr inh, ATXN viability, TGFb SMAD3 inh, HepG2 viability)
COc1cccc2c(NCc3ccccc3)nc(-n3c(N)nc4ccccc43)nc12	ATXN2 expr inh 27µM (no result: Gal4-VP16 FLuc, ATXN viability, TGFb SMAD3 inh, HepG2 viability, RORgamma inh)
CCC1C(=O)NCCN1Cc1ccc2c(c1)CN(Cc1ccc(OC)c(OC)c1)CCO2 (stereo not drawn)	none (no result: Gal4-VP16 FLuc, ATXN2 expr inh, TGFb SMAD3 inh, HepG2 viability, RORgamma inh)
COc1cc(C(=O)Nc2ccc(C)c(S(=O)(=O)N(C)C)c2)ccc1OCC(=O)N1CCOCC1	none (no result: Gal4-VP16 FLuc, RORgamma inh)
Cc1cccc(N2CCN(C(=O)Cn3cnc4sc(C)c(S(=O)(=O)N5CCN(c6ncccn6)CC5)c4c3=O)CC2C)c1 (stereo not drawn)	none (no result: Gal4-VP16 FLuc, RORgamma inh)
COc1cccc(NC(=S)NNC(=O)C(C)n2nc(C)c([N+](=O)[O-])c2C)c1 (stereo not drawn)	RORgamma inh inconclusive
COc1ccc2c(c1)CCc1cnc(-n3ncc(C(=O)N4CCN(CCO)CC4)c3C3CC3)nc1-2	none (no result: Gal4-VP16 FLuc, ATXN2 expr inh, TGFb SMAD3 inh, HepG2 viability, RORgamma inh)
CC(C)c1ccccc1NC(=O)c1cccnc1	TGFb SMAD3 inh inconclusive
COc1ccc(Cc2c(C3CCCCC3)nc3ccc(Cl)cn23)c(C)c1	ATXN viability inconclusive, TGFb SMAD3 inh inconclusive (no result: Gal4-VP16 FLuc, RORgamma inh)
Cc1ccc(N2CC(c3nnc(Cc4ccc(F)cc4)o3)CC2=O)cc1 (stereo not drawn)	none (no result: Gal4-VP16 FLuc, RORgamma inh)
CCOC(=O)c1oc2cc(C)cc(C)c2c1C	RORgamma inh inconclusive
COc1ccc(NC(=O)C2=C(C)C(=O)OC23CCN(C(C)C)CC3)cc1Cl	none (no result: Gal4-VP16 FLuc, RORgamma inh)
CC1=C(C(=O)Nc2ccccc2C(=O)NC2CCC(C)CC2)SCCO1 (stereo not drawn)	none
O=C(COc1ccccc1C(=O)Nc1ccccc1F)Nc1ccc(Br)cc1	none (no result: Gal4-VP16 FLuc, ATXN2 expr inh, ATXN viability, RORgamma inh)
O=C(CNc1cc(S(=O)(=O)N2CCOCC2)ccc1N1CCCC1)Nc1ccc(Cl)cc1F	none (no result: Gal4-VP16 FLuc, ATXN2 expr inh, RORgamma inh)
CC(C)Oc1ccc(C(=O)Nc2nc3ccccc3[nH]2)cc1	Gal4-VP16 FLuc 2.8µM, ATXN2 expr inh 4.5µM, RORgamma inh 1.1µM
COc1cc(C(=O)N/N=C(\C)Cc2ccccc2)cc(OC)c1OC	TGFb SMAD3 inh inconclusive, RORgamma inh inconclusive
COc1cccc(/C=N/Nc2ncccc2[N+](=O)[O-])c1OC	Gal4-VP16 FLuc 4.5µM, ATXN2 expr inh 3.2µM, RORgamma inh 1.3µM
CCN(CC)c1ccc(/C=C2\SC(=O)N(C(C)C)C2=O)o1	Gal4-VP16 FLuc 4.5µM, ATXN viability inconclusive, RORgamma inh 3.5µM
CC(=O)N[C@@H](c1ccccc1)[C@]1(C)C[C@H]1[C@@H](C)C(=O)Nc1ccc2ccccc2c1	RORgamma inh 0.355µM (no result: ATXN2 expr inh, ATXN viability, TGFb SMAD3 inh, HepG2 viability)
CCn1c(Cc2c(C)[nH]c3ccccc23)n[nH]c1=S	ATXN viability inconclusive
